Results from PubChem BioAssay (NCI).
Compounds without any hit were thinned out: in the full panel of roughly 83,000, 20% have a hit.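 96-well plates, one dose, 48 hours. Percent growth reported; active if below 10.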 Calls of active or inactive are those of the source.

Experiments:
Assay in all cases: NCI-60 one-dose screen, 48 h (100 = growth as untreated, 0 = no growth, -100 = all killed)
Details in all cases: 10 µM unless noted
[1] = tested on: RPMI-8226 leukemia
[2] = tested on: OVCAR-8 ovarian
[3] = tested on: OVCAR-5 ovarian
[4] = tested on: OVCAR-4 ovarian
[5] = tested on: SK-OV-3 ovarian
[6] = tested on: IGROV1 ovarian
[7] = tested on: OVCAR-3 ovarian
[8] = tested on: HS 578T breast
[9] = tested on: NCI/ADR-RES ovarian
[10] = tested on: T-47D breast
[11] = tested on: BT-549 breast
[12] = tested on: MDA-MB-435 melanoma
[13] = tested on: SW-620 colon
[14] = tested on: MCF7 breast
[15] = tested on: HCT-116 colon
[16] = tested on: HCC-2998 colon
[17] = tested on: KM12 colon

Measured: growth

COc1ccc2c(c1)/C(=C/c1sc(=S)n(Cc3ccco3)c1O)C=N2
active: [11] 7.24% | [12] -32.7%
inactive: [1] 18.5% | [2] 40.7% | [3] 76.8% | [4] 73.7% | [5] 68.6% | [6] 47.8% | [7] 22.9% | [8] 20.4% | [9] 13.3% | [10] 45.3% | [13] 28.1% | [14] 21.8% | [15] 11.9% | [16] 44.7% | [17] 23.9%

OC(COc1ccccc1)CN1CCN(c2ccc(Cl)cc2)CC1 (stereo not drawn)
inactive: [1] 95.1% | [2] 93.9% | [3] 111% | [4] 97.6% | [5] 102% | [6] 124% | [7] 100% | [8] 100% | [9] 101% | [10] 102% | [11] 101% | [12] 121% | [13] 98.7% | [14] 102% | [15] 92.6% | [16] 109% | [17] 98%

CCOc1ccc2nc(SCc3nc4n(n3)S(=O)(=O)c3ccccc3N4C)sc2c1
active: [3] -9.82% | [6] -30.9% | [8] -59.3% | [9] 6.82% | [11] -10.6% | [17] 7.52%
inactive: [1] 30.7% | [2] 27.7% | [4] 31.2% | [5] 35.3% | [7] 37.5% | [10] 45.2% | [12] 60.8% | [13] 14% | [14] 47.3% | [15] 19.1% | [16] 28.5%

Oc1ccc(CCl)c2cccnc12
inactive: [1] 57.4% | [2] 73.8% | [3] 88.4% | [4] 24.6% | [5] 87.9% | [6] 78.8% | [7] 10.8% | [8] 79.7% | [9] 28.8% | [10] 30.3% | [11] 66.7% | [12] 84.8% | [13] 41.5% | [15] 15.4% | [16] 91.3% | [17] 82%
active: [14] 5.57%

O=C(Nn1c(NCC(=O)N2c3ccccc3Sc3ccccc32)nnc1-c1ccc(O)cc1)c1ccccc1
inactive: [1] 101% | [2] 104% | [3] 90.4% | [4] 105% | [5] 101% | [6] 102% | [7] 114% | [8] 108% | [9] 93.7% | [10] 98.9% | [11] 98.4% | [12] 102% | [13] 105% | [14] 108% | [15] 91.7% | [16] 91.9% | [17] 104%

CNCCCC12CCC(c3ccccc31)c1ccccc12
inactive: [1] 91% | [2] 99.7% | [3] 90.2% | [4] 86.8% | [5] 85.2% | [6] 82.7% | [7] 107% | [8] 87.3% | [9] 89.5% | [10] 89% | [11] 78.3% | [12] 78.9% | [13] 98.2% | [14] 87.3% | [15] 69.1% | [16] 50.5% | [17] 94.1%

O=C(N/N=C/c1ccc(Cl)cc1)c1ccc(C(F)(F)F)nc1Nc1cccc(C(F)(F)F)c1
active: [1] 3.59% | [7] -45.2% | [8] 4.32% | [9] -36.2% | [10] 3.73% | [11] 9.33% | [13] 8.01% | [14] 0.997% | [15] -33.6% | [16] -38.9% | [17] 8.69%
inactive: [2] 24% | [3] 28% | [4] 18.6% | [5] 23.8% | [6] 21.1% | [12] 34.8%

N#Cc1c(-c2ccc(Cl)cc2)nc2c(c(-c3ccccc3)nn2-c2ccccc2)c1-c1ccc(O)cc1
inactive: [1] 17.9% | [2] 49.9% | [3] 84% | [4] 64.7% | [5] 96.9% | [6] 69.8% | [7] 48.3% | [8] 26.5% | [9] 57.9% | [10] 55.4% | [11] 62.3% | [12] 49% | [13] 54.4% | [14] 19.6% | [15] 14.3% | [16] 84.9% | [17] 41%

CCOC(=O)CC1C(COC(=O)NC)OC(n2cnc3c(NC(=O)Nc4ccccc4)ncnc32)C1O[Si](C)(C)C(C)(C)C (stereo not drawn)
active: [16] -8.59%
inactive: [1] 39.7% | [2] 74% | [3] 94.2% | [4] 41.6% | [5] 94.9% | [6] 49.1% | [7] 51.1% | [8] 57.1% | [9] 48.1% | [10] 29.1% | [11] 64.5% | [12] 49.3% | [13] 72.2% | [14] 11.7% | [15] 17.1% | [17] 31.2%
